# Many of the other results were omitted from the sample, so the strongest signals are more common in it than they were.
# B1: rEtpA (Escherichia coli) (protein)
# chain: MNRIYKLKFDKRRNELVVVSEITTGVGNAKATGSVEGEKSPRRGVRAMALSLLSGMMIMAHPAMSANLPTGGQIVAGSGSIQTPSGNQMNIHQNSQNMVANWNSFDIGKGNTVQFDQPSSSAVALNRVVGGGESQIMGNLKANGQVFLVNPNGVLFGEGASVSTSGFVASTRDIKNDDFMNRRYTFSGGQKAGAAIVNQGELTTNAGGYIVLAADRVSNSGTIRTPGGKTVLAASERITLQLDNGGLMSVQVTGDVVNALVENRGLVSARDGQVYLTALGRGMLMNTVLNVSGVVEASGMHRQDGNIVLDGGDSGVVHLSGTLQADNASGQGGKVVVQGKNILLDKGSNITATGGQGGGEVYVGGGWQGKDSNIRNADKVVMQGGARIDVSATQQGNGGTAVLWSDSYTNFHGQISAKGGETGGNGGRVETSSHGNLQAFGTVSASAKKGKAGNWLLDSADITIVNGSNVSKTETTQSPPHTQFAPTAAGSAVSNTSINNRLNNGTSVTILTHRTRTGTAQGGNITVNAAINKSNGSDVNLTLQAGGNITVNNSITSTEGKLNVNLSGARTSNGSITISNNANITTNGGDITVGTTNTSNRVNISINNTTLNASNGNIQLTGTGTDSGILFAGNNRLTASNIALTGNSTSGNAINLTGTATLNATNNITLTGSSTSGNAINLKGNNTLTASNITLTGESTSGNAINLTDTTGTTTLNATNNITMQGTRVQIKHSNITAGNFALNATVAGSEISNTTLTATNNINLAAKTNSASSGVYLKDARITSTNGSITANGTATANGKATHLDGNVTLNASNGRIKLTGNGHGSASGILFAGNNRLTASNIALTGNSTSGNAINLTGTATLNATNDITLTGSSTSGNAINLTGTATLNATNNITLTGSSTSGNAINLKGNNTLTASNITLTGESTSGNAINLTDTTGTTTLNATNNITMQGTRVQIKHSNITAGNFALNATVAGSEISNTTLTATNNINLAAKTNSASSGVYLKDARITSTNGSITANGTATANGKATHLDGNVTLNASNGRIKLTGNGHGSASGILFAGNNRLTASNIALTGNSTSGNAINLTGTATLNATNDITLTGSSTSGNAINLTGTATLNATNNITLTGSSTSGNAINLKGNNTLTASNITLTGESTSGNAINLTDTTGTTTLNATNNITMQGTRVQIKHSNITAGNFALNATVAGSEISNTTLTATNNINLAAKTNSASSGVYLKDARITSTNGSITANGTATANGKATHLDGNVTLNASNGRIKLTGNGHGSASGILFAGNNRLTASNIALTGNSTSGNAINLTGTATLNATNDITLTGSSTSGNAINLTGTATLNATNNITLTGSSTSGNAINLKGNNTLTASNITLTGESTSGNAINLTDTTGTTTLNATNNITMQGTRVQIKHSNITAGNFALNATVAGSEISNTTLTATNNINLAAKTNSASSGVYLKDARITSTNGSITTNGTATANGKATHLDGNVTLNASNGRIKLTGNGHGSASGILFAGNNRLTASNIALTGNSTSGNAINLTGTATLNATNDITLTGSSTSGNAINLTGTATLNATNNITLTGSSTSGNAINLKGNNTLTASNITLTGESTSGNAINLTDTTGTTTLNATNNITMQGTRVQIKHSNITAGNFALNATVAGSEISNTTLTATNNINLAAKTNSASSGVYLKDARITSTNGSITANGTAPANDNATYLDGNVTLNASNGSIKLTGNGNGSTSGILFAGNNTLTASNITLTGNSEVYWQKLGPEQKLISEEDLNSAVDHHHHHH
# What was measured:
# Assay in all cases: glycan array binding signal (z-score within array); higher = stronger binding
# Settings in all cases: glycan notation: IUPAC condensed, linker removed
# Gal3S6S(b1-4)GlcNAc = target: Gal3S6S(b1-4)GlcNAc
# In short: (§1)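 Columns mapping to the same glycan were averaged after glycan names were converted to IUPAC-condensed notation. The data come from 3228 arrays in the Consortium for Functional Glycomics database, limited to those with an available protein sequence. Binding is reported as a within-array Z-score averaged across arrays of one protein sequence and across linkers.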
# Gal6S(b1-4)GlcNAc6S = target: Gal6S(b1-4)GlcNAc6S
# In short: as §1
# [1] = target: Glc(a1-4)Glc(a1-4)Glc(a1-4)Glc
# In short: as §1
# GlcA(b1-3)GlcNAc = target: GlcA(b1-3)GlcNAc
# In short: as §1
# [2] = target: GlcA3S(b1-3)Gal(b1-4)GlcNAc(b1-2)Man
# In short: as §1
# [3] = target: GlcNAc(a1-4)Gal(b1-3)GlcNAc
# In short: as §1
# [4] = target: GlcNAc(a1-4)Gal(b1-4)GalNAc
# In short: as §1
# [5] = target: GlcNAc(a1-4)Gal(b1-4)GlcNAc
# In short: as §1
# [6] = target: GlcNAc(a1-4)Gal(b1-4)GlcNAc(b1-3)Gal(b1-4)Glc
# In short: as §1
# [7] = target: GlcNAc(a1-4)Gal(b1-4)GlcNAc(b1-3)Gal(b1-4)GlcNAc
# In short: as §1
# [8] = target: GlcNAc(a1-4)Gal(b1-4)GlcNAc(b1-3)Gal(b1-4)GlcNAc(b1-3)Gal(b1-4)GlcNAc
# In short: as §1
# [9] = target: GlcNAc(a1-4)Gal(b1-4)GlcNAc(b1-3)Gal(b1-4)[Fuc(a1-3)]GlcNAc(b1-3)Gal(b1-4)[Fuc(a1-3)]GlcNAc
# In short: as §1
# [10] = target: GlcNAc(b1-3)[GlcNAc(b1-6)]Gal(b1-4)GlcNAc
# In short: as §1
# [11] = target: GlcNAc(b1-6)Gal(b1-4)GlcNAc
# In short: as §1
# Kdn(a2-3)Gal(b1-3)GlcNAc = target: Kdn(a2-3)Gal(b1-3)GlcNAc
# In short: as §1
# [12] = target: Man(a1-2)Man(a1-3)[Man(a1-2)Man(a1-6)]Man(a1-6)[Man(a1-2)Man(a1-2)Man(a1-3)]Man(b1-4)GlcNAc(b1-4)GlcNAc
# In short: as §1
# [13] = target: Neu5Ac(a2-3)Gal(b1-3)GlcNAc(b1-2)[Neu5Ac(a2-3)Gal(b1-3)GlcNAc(b1-4)]Man(a1-6)[Neu5Ac(a2-3)Gal(b1-3)GlcNAc(b1-2)Man(a1-3)]Man(b1-4)GlcNAc(b1-4)GlcNAc
# In short: as §1
# [14] = target: Neu5Ac(a2-3)Gal(b1-3)[Fuc(a1-4)]GlcNAc(b1-3)Gal(b1-4)[Fuc(a1-3)]GlcNAc
# In short: as §1
# [15] = target: Neu5Ac(a2-3)Gal(b1-4)GlcNAc(b1-2)Man(a1-3)[Neu5Ac(a2-6)Gal(b1-4)GlcNAc(b1-2)Man(a1-6)]Man(b1-4)GlcNAc(b1-4)GlcNAc
# In short: as §1
# [16] = target: Neu5Ac(a2-3)Gal(b1-4)GlcNAc(b1-3)Gal(b1-4)GlcNAc(b1-3)GalNAc
# In short: as §1
# [17] = target: Neu5Ac(a2-3)Gal6S(b1-4)GlcNAc
# In short: as §1
# Neu5Ac(a2-6)Gal = target: Neu5Ac(a2-6)Gal
# In short: as §1
# [18] = target: Neu5Ac(a2-8)Neu5Ac(a2-3)[GalNAc(b1-4)]Gal(b1-4)Glc
# In short: as §1
# [19] = target: Neu5Gc(a2-3)Gal(b1-4)GlcNAc
# In short: as §1
# [20] = target: Neu5Gc(a2-6)Gal(b1-4)GlcNAc
# In short: as §1
# [21] = target: Neu5Gc(a2-8)Neu5Ac(a2-3)Gal(b1-4)GlcNAc
# In short: as §1
# [22] = target: Neu5Gc(a2-8)Neu5Gc(a2-3)Gal(b1-4)GlcNAc(b1-3)Gal(b1-4)GlcNAc
# In short: as §1
binder,measurement,setting,value
B1,glycan array binding signal (z-score),Gal3S6S(b1-4)GlcNAc,-0.028
same,glycan array binding signal (z-score),Gal6S(b1-4)GlcNAc6S,0.353
same,glycan array binding signal (z-score),[1],1.05
same,glycan array binding signal (z-score),GlcA(b1-3)GlcNAc,-0.337
same,glycan array binding signal (z-score),[2],-0.154
same,glycan array binding signal (z-score),[3],2.45
same,glycan array binding signal (z-score),[4],10.8
same,glycan array binding signal (z-score),[5],5.29
same,glycan array binding signal (z-score),[6],4.48
same,glycan array binding signal (z-score),[7],7.75
same,glycan array binding signal (z-score),[8],10.9
same,glycan array binding signal (z-score),[9],6.35
same,glycan array binding signal (z-score),[10],-0.354
same,glycan array binding signal (z-score),[11],-0.395
same,glycan array binding signal (z-score),Kdn(a2-3)Gal(b1-3)GlcNAc,0.581
same,glycan array binding signal (z-score),[12],-0.275
same,glycan array binding signal (z-score),[13],-0.163
same,glycan array binding signal (z-score),[14],-0.21
same,glycan array binding signal (z-score),[15],-0.305
same,glycan array binding signal (z-score),[16],-0.38
same,glycan array binding signal (z-score),[17],0.188
same,glycan array binding signal (z-score),Neu5Ac(a2-6)Gal,8.28
same,glycan array binding signal (z-score),[18],0.026
same,glycan array binding signal (z-score),[19],-0.194
same,glycan array binding signal (z-score),[20],0.192
same,glycan array binding signal (z-score),[21],-0.108
same,glycan array binding signal (z-score),[22],-0.353

# — the supplement of paper PMC8728848
